Reference: the supplement of paper PMC12024424
Structures can show the parent of a compound that is named as a salt.

Test system: Staphylococcus aureus Sa2 (MRSA, cystic fibrosis isolate)
Test: growth reduction vs untreated control (OD550); higher = stronger antibacterial activity
Settings: 0.1 mM; 24 h
Description: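 Single-dose screen of the MedChem Express Drug Repurposing Library (0.1 mM, 1% DMSO) against planktonic MRSA S. aureus Sa2 (CF isolate) in TSB in 96-well plates, 37 °C aerobic, 24 h. Assays were run in triplicate and repeated twice.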

Structure (SMILES)	growth reduction
O=C(O)c1ccc(-n2nc(-c3ccccc3O)nc2-c2ccccc2O)cc1 [Deferasirox]	96.2%
CC/C(=C(/c1ccc(/C=C/C(=O)O)cc1)c1ccc2[nH]ncc2c1)c1ccc(F)cc1Cl [Brilanestrant]	96.6%
O=C(NCc1c(F)cc(F)cc1F)c1cn2c(c(O)c1=O)C(=O)N1[C@H]3CC[C@H](C3)O[C@@H]1C2 [Bictegravir]	100%
COc1cc2c(Nc3ccc(Cl)c(Cl)c3F)ncnc2cc1OC[C@@H]1C[C@@H]2CN(C)C[C@@H]2C1 [Tesevatinib]	100%
O=C(O)c1ccc2c(c1)CCCC(c1ccc(Cl)cc1Cl)=C2c1ccc(O[C@H]2CCN(CCCF)C2)cc1	100%
N=C(N)c1ccc(OCCCCCOc2ccc(C(=N)N)cc2)cc1 [Pentamidine (isethionate)]	100%
C=C[C@@H]1C[C@]1(NC(=O)[C@@H]1C[C@@H](Oc2ncc(OC)c3ccc(Cl)cc23)CN1C(=O)[C@@H](NC(=O)OC(C)(C)C)C(C)(C)C)C(=O)NS(=O)(=O)C1CC1 [Asunaprevir]	100%
CN(C(=O)CN(CCO)CC(=O)N(C)C(C)(C)Cc1ccccc1)C(C)(C)Cc1ccccc1 [Oxethazaine]	100%
OCCN1CCN(CC/C=C2/c3ccccc3Sc3ccc(Cl)cc32)CC1 [Zuclopenthixol]	100%
CCCCCCCCCCCCCCCC[N+](C)(C)CCN(Cc1ccc(OC)cc1)c1ncccn1 [Thonzonium (bromide)]	100%
Cc1cc(CC(C)CC(C)(C)C)n(O)c(=O)c1 (stereo unspecified) [Piroctone olamine]	100%
C=CC(N)CCC(=O)O (stereo unspecified) [Vigabatrin (hydrochloride)]	100%
C[C@H]1Cc2c([nH]c3cc(Cl)c(F)cc23)[C@@]2(N1)C(=O)Nc1ccc(Cl)cc12 [Cipargamin]	100%
C1CCC(C(CC2CCCCN2)C2CCCCC2)CC1 (stereo unspecified) [Perhexiline maleate]	100%
C#C[C@]1(O)CC[C@H]2[C@@H]3CCC4=CCCC[C@@H]4[C@H]3C(=C)C[C@@]21CC [Desogestrel]	99.4%
O=C(O)Cc1ccccc1Nc1c(Cl)cccc1Cl [Diclofenac]	100%

Structure (SMILES)	growth reduction
C=C(C)[C@@H]1CC[C@]2(C(=O)O)CC[C@]3(C)[C@H](CC[C@@H]4[C@@]5(C)CC[C@H](OC(=O)CC(C)(C)C(=O)O)C(C)(C)[C@@H]5CC[C@]43C)[C@@H]12 [Bevirimat]	96.7%
CC(C)(C)c1cc(-c2cc(-c3ccc(C(=O)O)cc3)ccc2OCCO)ccc1N1CCCC1 [Trifarotene]	100%
C=CC(=O)Nc1cc(Nc2nccc(-c3cn(C)c4ccccc34)n2)c(OC)cc1N(C)CCN(C)C [Osimertinib mesylate]	100%
CCCCN(CCCC)C(=O)CN1C[C@H](c2ccc3c(c2)OCO3)[C@@H](C(=O)O)[C@@H]1c1ccc(OC)cc1 [Atrasentan (hydrochloride)]	100%
CC1(C)CCC2=C(O1)c1ccccc1C(=O)C2=O [β-Lapachone]	100%
C=CC(=O)Nc1cc(Nc2nccc(-c3cn(C4CC4)c4ccccc34)n2)c(OC)cc1N(C)CCN(C)C [Almonertinib (hydrochloride)]	100%
CCCc1nc2c(C)cc(-c3nc4ccccc4n3C)cc2n1Cc1ccc(-c2ccccc2C(=O)O)cc1 [Telmisartan]	91.8%
C[C@H](CCC(=O)O)[C@H]1CC[C@H]2[C@@H]3[C@H](O)C[C@@H]4C[C@H](O)CC[C@]4(C)[C@H]3CC[C@]12C [Chenodeoxycholic Acid]	99%
CC(=O)Oc1ccccc1C(=O)Nc1ncc([N+](=O)[O-])s1 [Nitazoxanide]	99.5%
C=C1C[C@H]2[C@@H]3CCC4=CC(=O)CC[C@@H]4[C@H]3CC[C@]2(C)[C@@]1(OC(C)=O)C(C)=O [Nestoron]	93.2%
O=[N+]([O-])c1ccc(O)c2ncccc12 [Nitroxoline]	98.4%
CCN(CC)CCNC(=O)c1c(C)[nH]c(/C=C2\C(=O)Nc3ccc(-c4csc(-c5ccccc5)n4)cc32)c1C [Amcasertib]	100%
CO[C@@H](Cc1ccc(OCCc2nc(-c3ccccc3)oc2C)c2ccsc12)C(=O)O [Aleglitazar]	92.2%
CC(OC(=O)NCC1(CC(=O)O)CCCCC1)OC(=O)C(C)C (stereo unspecified) [Gabapentin enacarbil]	90.4%
CCCCc1oc2ccc(NS(C)(=O)=O)cc2c1C(=O)c1ccc(OCCCN(CCCC)CCCC)cc1 [Dronedarone]	96.5%
